# This excerpt belongs to a sample that is enriched for the strongest signals.
# Key:
# Assay in all cases: glycan array binding signal (z-score within array); higher = stronger binding
# Conditions in all cases: glycan notation: IUPAC condensed, linker removed
# [1] = molecular target: Fuc(a1-2)Gal(b1-3)GlcNAc(b1-2)Man(a1-3)[Fuc(a1-2)Gal(b1-3)GlcNAc(b1-2)Man(a1-6)]Man(b1-4)GlcNAc(b1-4)[Fuc(a1-6)]GlcNAc
# In short: (§1)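 Glycan array binding is given as a within-array Z-score, which can be read as non-binding when negative. The arrays, 3228 of them, came from the Consortium for Functional Glycomics database and were retained only where the protein sequence was available. Z-scores were averaged across arrays of the same protein sequence at different concentrations or buffers and across linkers.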
# [2] = molecular target: Fuc(a1-2)Gal(b1-4)Fuc(a1-3)]GlcNAc(b1-2)Man(a1-3)[Fuc(a1-2)Gal(b1-4)[Fuc(a1-3)]GlcNAc(b1-2)Man(a1-6)]Man(b1-4)GlcNAc(b1-4)GlcNAc
# In short: as §1
# [3] = molecular target: Fuc(a1-2)Gal(b1-4)Glc6S
# In short: as §1
# [4] = molecular target: Fuc(a1-2)Gal(b1-4)GlcNAc(b1-3)[Fuc(a1-3)[Gal(b1-4)]GlcNAc(b1-6)]Gal(b1-4)Glc
# In short: as §1
# [5] = molecular target: Fuc(a1-2)[Gal(a1-3)]Gal(b1-4)GlcNAc(b1-2)Man(a1-3)[Fuc(a1-2)[Gal(a1-3)]Gal(b1-4)GlcNAc(b1-2)Man(a1-6)]Man(b1-4)GlcNAc(b1-4)[Fuc(a1-6)]GlcNAc
# In short: as §1
# [6] = molecular target: Fuc(a1-2)[GalNAc(a1-3)]Gal(b1-4)GlcNAc(b1-3)Gal(b1-4)GlcNAc(b1-3)Gal(b1-4)GlcNAc
# In short: as §1
# [7] = molecular target: Fuc(a1-3)[Gal(b1-4)]GlcNAc(b1-6)[Gal(b1-3)GlcNAc(b1-3)]Gal(b1-4)Glc
# In short: as §1
# [8] = molecular target: Fuc(a1-3)[GalNAc(b1-4)]GlcNAc6S
# In short: as §1
# [9] = molecular target: Gal(b1-3)Gal(b1-4)GlcNAc(b1-2)Man(a1-3)[Gal(b1-3)Gal(b1-4)GlcNAc(b1-2)Man(a1-6)]Man(b1-4)GlcNAc(b1-4)GlcNAc
# In short: as §1
# [10] = molecular target: Gal(b1-3)GalNAc(b1-4)[Neu5Ac(a2-3)]Gal(b1-4)Glc
# In short: as §1
# [11] = molecular target: Gal(b1-3)GlcNAc(b1-3)Gal(b1-4)GlcNAc
# In short: as §1
# [12] = molecular target: Gal(b1-4)Glc6S
# In short: as §1
# [13] = molecular target: Gal(b1-4)GlcNAc(b1-2)Man(a1-3)[Gal(b1-4)GlcNAc(b1-2)Man(a1-6)]Man(b1-4)GlcNAc(b1-4)GlcNAc
# In short: as §1
# [14] = molecular target: Gal(b1-4)GlcNAc(b1-2)Man(a1-3)[Gal(b1-4)GlcNAc(b1-2)Man(a1-6)]Man(b1-4)GlcNAc(b1-4)[Fuc(a1-6)]GlcNAc
# In short: as §1
# [15] = molecular target: Gal(b1-4)GlcNAc(b1-3)Gal(b1-4)Glc
# In short: as §1
# [16] = molecular target: Gal(b1-4)GlcNAc(b1-3)Gal(b1-4)GlcNAc(b1-2)Man(a1-3)[Gal(b1-4)GlcNAc(b1-3)Gal(b1-4)GlcNAc(b1-2)Man(a1-6)]Man(b1-4)GlcNAc(b1-4)GlcNAc
# In short: as §1
# [17] = molecular target: Gal(b1-4)GlcNAc(b1-3)Gal(b1-4)GlcNAc(b1-3)Gal(b1-4)GlcNAc(b1-2)Man(a1-3)[Gal(b1-4)GlcNAc(b1-3)Gal(b1-4)GlcNAc(b1-3)Gal(b1-4)GlcNAc(b1-2)Man(a1-6)]Man(b1-4)GlcNAc(b1-4)GlcNAc
# In short: as §1
# [18] = molecular target: Gal(b1-4)GlcNAc(b1-3)Gal(b1-4)GlcNAc(b1-3)Gal(b1-4)GlcNAc(b1-2)Man(a1-3)[Gal(b1-4)GlcNAc(b1-3)Gal(b1-4)GlcNAc(b1-3)Gal(b1-4)GlcNAc(b1-2)Man(a1-6)]Man(b1-4)GlcNAc(b1-4)[Fuc(a1-6)]GlcNAc
# In short: as §1
# [19] = molecular target: Gal(b1-4)GlcNAc(b1-3)Gal(b1-4)GlcNAc(b1-3)Gal(b1-4)GlcNAc(b1-2)[Gal(b1-4)GlcNAc(b1-3)Gal(b1-4)GlcNAc(b1-3)Gal(b1-4)GlcNAc(b1-6)]Man(a1-6)[Gal(b1-4)GlcNAc(b1-3)Gal(b1-4)GlcNAc(b1-3)Gal(b1-4)GlcNAc(b1-2)Man(a1-3)]Man(b1-4)GlcNAc(b1-4)[Fuc(a1-6)]GlcNAc
# In short: as §1
# [20] = molecular target: Gal(b1-4)GlcNAc(b1-3)Gal(b1-4)GlcNAc(b1-3)Gal(b1-4)GlcNAc(b1-3)Gal(b1-4)GlcNAc(b1-3)Gal(b1-4)GlcNAc(b1-2)Man(a1-3)[Gal(b1-4)GlcNAc(b1-3)Gal(b1-4)GlcNAc(b1-3)Gal(b1-4)GlcNAc(b1-3)Gal(b1-4)GlcNAc(b1-3)Gal(b1-4)GlcNAc(b1-2)Man(a1-6)]Man(b1-4)GlcNAc(b1-4)GlcNAc
# In short: as §1
# [21] = molecular target: Gal(b1-4)GlcNAc(b1-3)Gal(b1-4)GlcNAc(b1-3)[Gal(b1-4)GlcNAc(b1-3)Gal(b1-4)GlcNAc(b1-6)]GalNAc
# In short: as §1
# [22] = molecular target: Gal(b1-4)GlcNAc(b1-6)[Gal(b1-4)GlcNAc(b1-3)]GalNAc
# In short: as §1
# [23] = molecular target: Gal3S4S(b1-4)GlcNAc
# In short: as §1
# [24] = molecular target: Gal4S(b1-4)GlcNAc
# In short: as §1
# [25] = molecular target: GalNAc(a1-3)GalNAc(b1-3)Gal(a1-4)Gal(b1-4)Glc
# In short: as §1
# [26] = molecular target: GalNAc(b1-3)GalNAc
# In short: as §1
# [27] = molecular target: GalNAc6S(b1-4)GlcNAc
# In short: as §1
# [28] = molecular target: Glc(a1-4)Glc(a1-4)Glc(a1-4)Glc
# In short: as §1
# [29] = molecular target: Glc(a1-6)Glc(a1-6)Glc(a1-6)Glc
# In short: as §1
# [30] = molecular target: GlcA(b1-6)Gal
# In short: as §1
binder,measurement,setting,value
"BabA (Helicobacter pylori), O52269_HELPY (protein) AEDDGFYMSAGYQIGEAAQMVKNTKGIQELSDNYENLSNLLTRYSTLNTLIKLSADPSAVNAARENLGASAKNLIGDTKNSPAYQAVLLAINAAVGFWNVVGYVTQCGGNANGQKSTSSTTIFNNEPGYRSTSITCSLNGHMPGYYGPMSIENFKKLNEAYQILQTALKNGLPALKENNGTVNVTYSYTCSGEGNDNCSLQTTGVTNQNNGTKTETQTIDGKSVTTTISSKVVDSQ",glycan array binding signal (z-score),[1],-0.237
same,glycan array binding signal (z-score),[2],3.3
same,glycan array binding signal (z-score),[3],0.321
same,glycan array binding signal (z-score),[4],-0.3
same,glycan array binding signal (z-score),[5],-0.046
same,glycan array binding signal (z-score),[6],-0.054
same,glycan array binding signal (z-score),[7],0.017
same,glycan array binding signal (z-score),[8],-0.664
same,glycan array binding signal (z-score),[9],0.28
same,glycan array binding signal (z-score),[10],0.035
same,glycan array binding signal (z-score),[11],-0.811
same,glycan array binding signal (z-score),[12],-0.359
same,glycan array binding signal (z-score),[13],-0.732
same,glycan array binding signal (z-score),[14],0.092
same,glycan array binding signal (z-score),[15],-0.535
same,glycan array binding signal (z-score),[16],4.08
same,glycan array binding signal (z-score),[17],4
same,glycan array binding signal (z-score),[18],2.03
same,glycan array binding signal (z-score),[19],2.31
same,glycan array binding signal (z-score),[20],3.86
same,glycan array binding signal (z-score),[21],4.39
same,glycan array binding signal (z-score),[22],-0.568
same,glycan array binding signal (z-score),[23],0.144
same,glycan array binding signal (z-score),[24],0.875
same,glycan array binding signal (z-score),[25],-0.709
same,glycan array binding signal (z-score),[26],-0.807
same,glycan array binding signal (z-score),[27],-0.764
same,glycan array binding signal (z-score),[28],0.344
same,glycan array binding signal (z-score),[29],0.59
same,glycan array binding signal (z-score),[30],-0.267
